Assay results: ChEMBL document CHEMBL4513216, “Probing the Open Global Health Chemical Diversity Library for Multistage-Active Starting Points for Next-Generation Antimalarials” (ACS Infect Dis, 2020)
Hit rate of the full screen: of about 69,000 compounds, about 8,600 (12%) showed an effect of 50% or more. The list comes from a sample in which strong results are over-represented; it also holds similar structures and randomly drawn compounds.

The compounds below were run on Plasmodium berghei (assay: Screen against P. berghei liver stage (PbLuc), transformed with Luciferase, at 10uM). Conditions: tested at 10 uM.
Type: functional, HepG2
In the case of `CSc1nsc(NC(=O)N(C)Cc2ccc3c(c2)OCO3)n1`, the INHIBITION is reported as -29.6%.
`O=C1CN(Cc2cc(O)c3cccc(F)c3n2)CCN1C1CCCC1` showed an INHIBITION of 37.7%.
With `Cc1ccc(-c2noc(CN3CCc4cncnc4C3)n2)cc1` the INHIBITION was 38.6%.
`Cc1oncc1C(=O)N1CCC2(CCN(Cc3ccccn3)C2=O)C1` (centres undefined) gave an INHIBITION of 25.1%.
In the case of `CCn1ccnc1CN1CCN(Cc2cc(C#N)ccc2F)CC1`, the INHIBITION is reported as 35.9%.
`Cc1ccccc1-n1ncc(C(C)N)c1C` (centres undefined) was tested, and the INHIBITION was 58.4%.
Work on `NC(=O)c1ccc(OCC(=O)NS(=O)(=O)c2ccc3c(c2)CCC3)cc1` yielded an INHIBITION of 15.533%.
`COCCN(Cc1sccc1C)c1nc(C)nc2sccc12` gave an INHIBITION of 14.6%.
`CC(=O)N1Cc2cnc(C(C)(C)C)nc2C1` showed an INHIBITION of 19.8%.
Work on `CC(CN1CCC(CCO)CC1)n1cnc2ccccc21` (centres undefined) yielded an INHIBITION of -0.217%.
For `Cn1nccc1C(=O)N1Cc2ccccc2OC2(CCOCC2)C1`, the INHIBITION was 29.2%.
For `CS(=O)(=O)N1CCO[C@@H]2CN(Cc3ccncc3)C[C@@H]2C1`, the INHIBITION was 18.5%.
`CC(NC(=O)NCCCn1cncn1)c1ccccc1F` (centres undefined) was tested, and the INHIBITION was 11.9%.
Compound `OCCOc1cc(F)ccc1NCc1nc(-c2cccs2)no1` has an INHIBITION of 12.8%.
`N#Cc1nc(COc2ccc3c(c2)OCO3)oc1NC1CCCCC1` showed an INHIBITION of 72.1%.
In the case of `CC(C)N(C)CC(=O)Nc1nccn1Cc1ccccc1Cl`, the INHIBITION is reported as -11.9%.
Compound `Cc1ccc(S(=O)(=O)NCC2CNCCOC2)cc1Cl` (centres undefined) has an INHIBITION of -95.7%.
`CCCC(=O)N1CCC(c2cc[nH]n2)C1` (centres undefined) showed an INHIBITION of 17.4%.
`CN1CCC/C1=N\S(=O)(=O)c1ccc(NC(=O)c2cccs2)cc1` gave an INHIBITION of 23.4%.
`Cc1nnc([C@@H]2CC[C@@H]3[C@@H](CCN3C3CCOCC3)O2)o1` was tested, and the INHIBITION was 60.3%.
`c1ccc(CN2CCOC3CNCC[C@H]32)cc1` (some centres undefined) gave an INHIBITION of 55.5%.
`COc1ccc(C(CNS(=O)(=O)c2cn(C)nc2C)N2CCCC2)cc1` (centres undefined) was tested, and the INHIBITION was 23.15%.
With `COCCN1CCC(CNC(=O)C2(c3ccccc3)CCOCC2)C1` (centres undefined) the INHIBITION was 5.9%.
For `CC(=O)c1ccc(-n2c(C)cn(CCC#N)c2=O)cc1`, the INHIBITION was 5.36%.
With `CN1CCCC(c2cccc(-c3cccc(F)c3)n2)C1` (centres undefined) the INHIBITION was 36%.
`CC(C)c1nccn1Cc1cc(C(=O)NCC(F)(F)F)n[nH]1` showed an INHIBITION of 94%.
For `Cc1cc2c(N3CCCC(OCc4cccnc4)C3)ncnc2s1` (centres undefined), the INHIBITION was 85.2%.
Work on `Cc1nc(CN2C[C@@H]3CN(C(=O)NC(C)C)C[C@@H]3C2=O)cs1` yielded an INHIBITION of 11.3%.
`Cc1cc(Br)ccc1C(=O)Nc1c(C(N)=O)n[nH]c1C` gave an INHIBITION of 3.87%.
Work on `CN(C)C1(C(=O)NC2CCC(Oc3ccccc3C#N)CC2)CCC1` (centres undefined) yielded an INHIBITION of 67.4%.
In the case of `CC(=O)N(CCc1ccccc1)CC(=O)NC(C)(C)C#N`, the INHIBITION is reported as 59.7%.
Compound `O=C(c1ccno1)N1CC[C@@H]2O[C@H](COCCN3CCCC3)CC[C@@H]21` has an INHIBITION of 4.27%.
Compound `c1cncc(OCc2noc3c2CN(Cc2ccoc2)CC3)c1` has an INHIBITION of -3.95%.
In the case of `COc1ccc(C2CNCCN2C(=O)c2nccc3ccccc23)cc1` (centres undefined), the INHIBITION is reported as 32.3%.
For `O=C(C1CC1)N1CCc2c(ncnc2N2CCN3CCCC3C2)C1` (centres undefined), the INHIBITION was 46.6%.
With `O=C(c1ccncc1)N1CC[C@@H](O)[C@@H](O)[C@H](N2CCC(F)(F)CC2)C1` the INHIBITION was 27.8%.
For `CC(C)c1noc(C(C)N2CCN(Cc3noc(C(C)(C)C)n3)CC2)n1` (centres undefined), the INHIBITION was -35.7%.
For `CS(=O)(=O)c1ccc(NCc2ccccc2)cn1`, the INHIBITION was 27.3%.
For `CN(Cc1ccccc1)c1ncccc1CNC1CCSCC1`, the INHIBITION was 51.8%.
`COCCCN1CCN(CCOC)C(C)C1` (centres undefined) was tested, and the INHIBITION was -23.8%.
Work on `COc1cc(CN(C)CCc2ccncc2)c(SC)cc1OC` yielded an INHIBITION of 32.7%.
For `COc1ccc2c(C)c(C(=O)NC3CCN(S(C)(=O)=O)CC3)oc2c1`, the INHIBITION was -112%.
Compound `Cc1ccc(C2(O)CCN(C(=O)CCn3c(C)cccc3=O)CC2)nc1` has an INHIBITION of 28.7%.
Compound `Cc1cnc(C2(C)CCN(Cc3cscn3)CC2)s1` has an INHIBITION of -6.92%.
With `CNC(=O)c1nc(CC(=O)Nc2ccc3cc[nH]c3c2)no1` the INHIBITION was 30.5%.
For `CCN(CC(=O)NC(C)C)C(=O)c1ccc(-c2ccsc2)nc1C`, the INHIBITION was 47%.
Compound `C[C@@H]1CN(Cc2cc(C3CCCCC3)no2)CC[C@]1(C)O` has an INHIBITION of 61.1%.
Compound `Cc1nccn1CCC1CCN(C2CCC3(CCNCC3)CC2)CC1` has an INHIBITION of 12.1%.
`CCOC(=O)N1CCN(C(=O)c2sc(-c3ccccc3F)nc2C)CC1` showed an INHIBITION of 39.9%.
`O=C(c1cccc(NCc2cccc(F)c2)c1)N1CCC(O)CC1` was tested, and the INHIBITION was -39.4%.
`CCCc1nc(CNC(=O)Cc2cc(C)no2)cs1` was tested, and the INHIBITION was 31.6%.
Compound `Cn1cc(C(=O)Nc2ccc3c(c2)N(C(=O)c2ccco2)CC3)nn1` has an INHIBITION of 20.1%.
Compound `COCCCN1CC2(CCN(C(=O)c3ncc(F)cc3F)CC2)CC1=O` has an INHIBITION of 58.1%.
`CN(C)Cc1nc(C2(NC(=O)Nc3cccc(F)c3)CCCC2)no1` was tested, and the INHIBITION was 38.2%.
`CCCc1nc(C(=O)NCc2cccnc2-n2cncn2)cs1` gave an INHIBITION of -22.1%.
`CCN1CCN(C2CCN(Cc3noc(C)n3)CC2)C1=O` was tested, and the INHIBITION was 51.2%.
Compound `NC(=O)NC(=O)CCSCc1cc(F)cc2cccnc12` has an INHIBITION of -28.9%.
For `COc1nc2c(cc1C(=O)NCc1noc(Cc3cccs3)n1)CCC2`, the INHIBITION was 24.7%.
`O=C(NCc1ccccn1)[C@H]1COC[C@H]2CN(Cc3ccoc3)C[C@H]21` gave an INHIBITION of 31.8%.
For `CCN1CCCC(CN(C)c2nccc(-c3ccc(C)nc3C)n2)C1` (centres undefined), the INHIBITION was 76.7%.
For `CC(C)OC[C@H]1CCC[C@]12CN(C(=O)C1CCOCC1)CCO2`, the INHIBITION was 27.6%.
Work on `COc1ccc(-c2cnc3n2CCNC32CCN(S(C)(=O)=O)CC2)cc1` yielded an INHIBITION of 57.1%.
In the case of `CCS(=O)(=O)N1CCN(C(C)c2ccccc2OC)CC1` (centres undefined), the INHIBITION is reported as 13.5%.
Compound `COc1ccccc1S(=O)(=O)Nc1cnc(O)cc1C` has an INHIBITION of -13.6%.
